Among the test systems are NCI-H23 lung; NCI-H226 lung; NCI-H322M lung; HOP-62 NSCLC; NCI-H460 lung; HOP-92 NSCLC; NCI-H522 lung; A549/ATCC NSCLC; 786-0 renal; COLO 205 colon; DU-145 prostate; K-562 leukemia; MALME-3M melanoma; MDA-MB-231 breast; RXF 393 renal; SF-268 CNS; SF-295 CNS; SF-539 CNS; UACC-257 melanoma; M14 melanoma.
Experiment in all cases: NCI-60 one-dose screen, 48 h (100 = growth as untreated, 0 = no growth, -100 = all killed)
Holding throughout (details): 10 µM unless noted

The panel holds about 83,000 compounds, 20% with a hit somewhere; the sample as a whole holds those more often.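 96-well plates, one dose, 48 hours. Percent growth reported; active if below 10.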 Values without a mark were called inactive. Activity calls are given as the source filed them.

For `O=C(Nc1nc2ccccc2s1)c1ccc(F)cc1`, the growth with NCI-H23 lung is 89.9%; in the experiment with NCI-H226 lung, 92.7%; in the experiment with NCI-H322M lung it was 92.5%; in the experiment on HOP-62 NSCLC it was 106%; with NCI-H460 lung it was 69.2%; in the experiment with HOP-92 NSCLC, 78.7%. The growth with NCI-H522 lung was 92.2%; with A549/ATCC NSCLC, 98.4%; with 786-0 renal, 108%; with COLO 205 colon it was 118%; in the experiment on DU-145 prostate it was 108%; in the experiment on K-562 leukemia, 90%. In addition, the growth was 96.2% in the experiment with MALME-3M melanoma; 95.5% in the experiment on MDA-MB-231 breast; 107% in the experiment with RXF 393 renal; 114% with SF-268 CNS; 103% in the experiment with SF-295 CNS; 102% in the experiment on SF-539 CNS. In addition, the growth in the experiment with UACC-257 melanoma is 108%; in the experiment with M14 melanoma, 110%.
Consider `CCc1ccc(CCCC(=O)O)cc1`, for which the growth with NCI-H23 lung was 96.5%; in the experiment with NCI-H226 lung, 95.1%; in the experiment with NCI-H322M lung, 101%; in the experiment on HOP-62 NSCLC, 87%; in the experiment on NCI-H460 lung, 108%; in the experiment on HOP-92 NSCLC it was 91.1%. For the same compound, the growth with NCI-H522 lung is 89.9%; with A549/ATCC NSCLC, 97.7%; in the experiment with 786-0 renal, 95.4%; in the experiment with COLO 205 colon, 112%; with DU-145 prostate it was 102%; in the experiment on K-562 leukemia, 98.9%. In addition, the growth in the experiment on MALME-3M melanoma was 107%; with MDA-MB-231 breast, 100%; in the experiment with RXF 393 renal, 112%; in the experiment with SF-268 CNS, 102%; in the experiment on SF-295 CNS, 98.5%; in the experiment on SF-539 CNS, 103%. For the same compound, the growth in the experiment on UACC-257 melanoma is 106%; in the experiment on M14 melanoma it was 94.2%.
In the case of `COc1ccc(C(O)c2cc3c(N)c(C(=O)Nc4cccc(Br)c4)sc3nc2C)cc1` (stereo not given), the growth with NCI-H23 lung is 21.9%; with NCI-H226 lung it was 3.81% (active); in the experiment on NCI-H322M lung, 45.9%; in the experiment with HOP-62 NSCLC it was 24.3%; in the experiment on NCI-H460 lung, 0.823% (active); with HOP-92 NSCLC it was 24.7%. Moreover, the growth with NCI-H522 lung is 9.45% (active); in the experiment on A549/ATCC NSCLC it was 11.2%; in the experiment on 786-0 renal, 15.3%; in the experiment with COLO 205 colon, -25% (active); with DU-145 prostate, 3.17% (active); with K-562 leukemia, 9.61% (active). Also, the growth with MALME-3M melanoma was 31.8%; in the experiment with MDA-MB-231 breast, 2.61% (active); in the experiment with RXF 393 renal, 28.2%; with SF-268 CNS, 6.77% (active); in the experiment with SF-295 CNS, 8.77% (active); with SF-539 CNS it was -19.9% (active). Further, the growth was 45.7% in the experiment with UACC-257 melanoma and 11.5% in the experiment on M14 melanoma.
For `Cc1ccccc1/C=C/C(=O)c1cccc(OCCCCOc2cccc(C(=O)/C=C/c3ccccc3C)c2)c1`, the growth is 94.6% in the experiment on NCI-H23 lung; 91.7% in the experiment on NCI-H226 lung; 92.1% in the experiment with NCI-H322M lung; 102% in the experiment with HOP-62 NSCLC; 98.1% in the experiment on NCI-H460 lung; 93.6% in the experiment with HOP-92 NSCLC. The growth is 85.8% in the experiment with NCI-H522 lung; 84.2% in the experiment with A549/ATCC NSCLC; 96.4% in the experiment with 786-0 renal; 106% in the experiment with COLO 205 colon; 98% in the experiment with DU-145 prostate; 97.1% with K-562 leukemia. For the same compound, the growth was 96.9% in the experiment with MALME-3M melanoma; 95% in the experiment with MDA-MB-231 breast; 98.6% with RXF 393 renal; 102% in the experiment on SF-268 CNS; 97.7% in the experiment on SF-295 CNS; 105% with SF-539 CNS. Besides, the growth in the experiment with UACC-257 melanoma was 92.2%; with M14 melanoma, 97.9%.
In the case of `CCn1cc(C(=O)NNC(=S)Nc2ccc(C)cc2)c(=O)c2ccc(C)nc21`, the growth in the experiment on NCI-H23 lung was 102%; with NCI-H226 lung it was 90.1%; with NCI-H322M lung, 80.4%; in the experiment with HOP-62 NSCLC it was 108%; in the experiment with NCI-H460 lung, 101%; in the experiment with HOP-92 NSCLC, 95.1%. For the same compound, the growth with NCI-H522 lung was 97.3%; in the experiment on A549/ATCC NSCLC, 91.6%; with 786-0 renal, 102%; with COLO 205 colon, 116%; in the experiment with DU-145 prostate it was 108%; in the experiment on K-562 leukemia, 99%. Moreover, the growth was 103% in the experiment on MALME-3M melanoma; 93.5% in the experiment with MDA-MB-231 breast; 104% in the experiment on RXF 393 renal; 103% in the experiment on SF-268 CNS; 102% in the experiment with SF-295 CNS; 102% in the experiment on SF-539 CNS. The growth is 94% in the experiment on UACC-257 melanoma and 113% in the experiment on M14 melanoma.
On to `COC(=O)c1c(C)c2n(c1C)C(=O)C(c1ccccc1)=C2`, for which the growth in the experiment on NCI-H23 lung is 68.9%; with NCI-H226 lung, 61.8%; with NCI-H322M lung, 94.5%; in the experiment with HOP-62 NSCLC, 72.7%; in the experiment on NCI-H460 lung, 89.5%; in the experiment with HOP-92 NSCLC, 65.8%. For the same compound, the growth in the experiment on NCI-H522 lung is 61.9%; in the experiment on A549/ATCC NSCLC, 39.6%; in the experiment with 786-0 renal it was 94.3%; in the experiment on COLO 205 colon, 79.3%; with DU-145 prostate it was 97.9%; in the experiment on K-562 leukemia, 74.8%. Besides, the growth in the experiment on MALME-3M melanoma was 82.1%; in the experiment on MDA-MB-231 breast, 60.5%; in the experiment with RXF 393 renal it was 82.3%; with SF-268 CNS, 103%; with SF-295 CNS it was 79.9%; in the experiment with SF-539 CNS, 87.6%. Besides, the growth was 18.1% in the experiment with UACC-257 melanoma and 86.3% with M14 melanoma.
With `CCCCCCCCCCCCCCCCOCCCOP(=O)(O)C1CCCN(O)C1=O` (stereo not given), the growth is 18.5% in the experiment on NCI-H23 lung; -21.9% (active) with NCI-H226 lung; 28.6% in the experiment on NCI-H322M lung; 11.9% in the experiment on HOP-62 NSCLC; -9.19% (active) in the experiment with NCI-H460 lung; 39.3% with HOP-92 NSCLC. Besides, the growth in the experiment with NCI-H522 lung is 26.2%; in the experiment on A549/ATCC NSCLC, 17.8%; in the experiment with 786-0 renal, -10.4% (active); in the experiment with COLO 205 colon, 4.27% (active); with DU-145 prostate, 24.6%; with K-562 leukemia, 19.4%. Besides, the growth in the experiment with MALME-3M melanoma was 20.4%; in the experiment with MDA-MB-231 breast, 42.7%; in the experiment on RXF 393 renal it was 7.41% (active); in the experiment with SF-268 CNS, 5.39% (active); with SF-295 CNS, 3.46% (active); with SF-539 CNS it was -4.5% (active). Also, the growth in the experiment on UACC-257 melanoma was 18.2%; in the experiment with M14 melanoma, -3.96% (active).
With `CCOC(=O)C1=C(C)NC(=O)NC1c1c(Cl)n(CCCl)c2ccccc12` (stereo not given), the growth in the experiment with NCI-H23 lung is 92.5%; with NCI-H226 lung, 92%; in the experiment on NCI-H322M lung it was 92.6%; with HOP-62 NSCLC it was 90.8%; in the experiment with NCI-H460 lung it was 98.9%; in the experiment on HOP-92 NSCLC, 42.9%. The growth was 90% in the experiment with NCI-H522 lung; 95.4% in the experiment with A549/ATCC NSCLC; 92.9% in the experiment with 786-0 renal; 117% in the experiment on COLO 205 colon; 107% in the experiment on DU-145 prostate; 99.3% in the experiment on K-562 leukemia. Further, the growth is 94.4% with MALME-3M melanoma; 105% with MDA-MB-231 breast; 98.1% with RXF 393 renal; 88% in the experiment on SF-268 CNS; 95.3% in the experiment on SF-295 CNS; 97.2% in the experiment on SF-539 CNS. The growth in the experiment on UACC-257 melanoma was 92.7%; in the experiment on M14 melanoma it was 98.2%.

(Values after PubChem BioAssay (NCI).)
